In PubChem BioAssay (EPA / NIEHS):
The source holds several records for some structures; these can differ, active in one and inactive in another. Calls of active or inactive are those of the source. The calls were made as follows: active = hit-call score of the fitted dose curve at least 0.9, where 1 is the maximum; inactive = score below 0.9.

Each compound was assayed against Signal transducer and activator of transcription 3 (Homo sapiens) (UniProt P40763) (assay: ATG_STAT3_CIS: Attagene CIS-FACTORIAL HepG2 Assay for human Signal Transducer and Activator of Transcription 3 (STAT3) (AID 2282963)). Conditions: HepG2, Attagene cis-factorial STAT3 reporter transcription; actives raise or lower the signal.
Signal transducer and activator of transcription 3 (Homo sapiens), sequence (P40763 whole entry, looked up): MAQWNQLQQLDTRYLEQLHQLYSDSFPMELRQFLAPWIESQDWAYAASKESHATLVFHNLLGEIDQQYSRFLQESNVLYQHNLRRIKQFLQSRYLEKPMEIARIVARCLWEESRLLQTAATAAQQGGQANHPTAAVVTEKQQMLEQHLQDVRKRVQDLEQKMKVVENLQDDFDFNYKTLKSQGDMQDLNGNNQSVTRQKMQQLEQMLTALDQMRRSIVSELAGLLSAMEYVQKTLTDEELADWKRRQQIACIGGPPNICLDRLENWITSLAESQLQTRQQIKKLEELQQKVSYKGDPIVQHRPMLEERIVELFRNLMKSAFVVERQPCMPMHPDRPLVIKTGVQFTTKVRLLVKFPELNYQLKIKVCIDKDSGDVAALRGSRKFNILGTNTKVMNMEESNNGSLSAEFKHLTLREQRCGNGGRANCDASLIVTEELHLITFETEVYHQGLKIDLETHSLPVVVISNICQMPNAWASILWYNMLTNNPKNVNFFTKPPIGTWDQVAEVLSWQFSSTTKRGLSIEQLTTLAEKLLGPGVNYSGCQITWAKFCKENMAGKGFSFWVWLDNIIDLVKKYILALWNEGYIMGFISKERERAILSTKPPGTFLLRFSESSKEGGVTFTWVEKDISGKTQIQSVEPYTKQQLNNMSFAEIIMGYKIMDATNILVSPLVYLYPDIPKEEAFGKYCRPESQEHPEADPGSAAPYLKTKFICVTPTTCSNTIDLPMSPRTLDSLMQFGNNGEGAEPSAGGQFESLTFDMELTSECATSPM
Experimental: ATG_CIS is a cell-based, multiplexed-readout assay that uses HepG2, a human liver cell line, with measurements taken at 24 hours after chemical dosing in a 24-well plate.ATG_STAT3_CIS is one of 52 assay component(s) measured or calculated from the ATG_CIS assay. It is designed to make measurements of mRNA induction, a form of inducible reporter, as detected with fluorescence intensity signals by Reverse transcription polymerase chain reaction (RT-PCR) and Capillary electrophoresis technology.Data from the assay component ATG_STAT3_CIS was analyzed into 1 assay endpoint. This assay endpoint, ATG_STAT3_CIS, was analyzed with bidirectional fitting relative to DMSO as the negative control and baseline of activity. Using a type of inducible reporter, measures of mRNA for gain or loss-of-signal activity can be used to understand the reporter gene at the transcription factor-level as they relate to the gene STAT3. Furthermore, this assay endpoint can be referred to as a primary readout, because this assay has produced multiple assay endpoints where this one serves a reporter gene function. To generalize the intended target to other relatable targets, this assay endpoint is annotated to the dna binding intended target family, where the subfamily is stat protein.
Human liver HepG2 cells are transiently transfected with multiple reporter transcription units (MRTUs) in 6-well plates using FuGene 6 reagent (Roche; 3 ml FuGene/1 mg DNA). The MRTU constructs are regulated by a cis-regulating element (promoter). […] A major difference between the CIS and TRANS system is that in CIS activities of endogenous TFs are measured, whereas the TRANS assay evaluates changes in activities of exogenous, chimeric NR-Gal4 proteins. […] At the end of 24 hour incubation, total RNA was isolated using TriZol reagent (Invitrogen). The isolated RNA is then reverse-transcribed using oligo(dT) primer and Mo-MLV reverse transcriptase (Invitrogen) with DNAse I (Ambion) treatment for 30 min. The one-tenth of the produced cDNA was amplified by PCR using Taq DNA polymerase (Invitrogen) and two reporter sequence-specific primers. The PCR products were fluorescently labeled by primer extension with 6-arboxyfluorescein (6-FAM) 5'-labeled reporter sequence-specific primer (2 min at 95 C, 20 s at 68 C and 10 min at 72 C) and these products were digested with 5U of HpaI (New England Biolabs) for 2h at 37 C. The fragments were purified using Qiaquick PCR columns (Qiagen), analyzed on an ABI 3130xL genetic analyzer (Applied Biosystems) with peak positions identified by using a set of X-rhodamine (ROX)-labeled MapMarker1000 molecular weight standards (BioVentures). The raw capillary electrophoresis data was processed using Attagraph software (Attagene).

**Q.** Which outcome does the source give for `CCCN(CCC)c1c([N+](=O)[O-])cc(S(N)(=O)=O)cc1[N+](=O)[O-]` here?
**A.** The outcome was “inactive”.

**Q.** For `N#Cc1cc(Br)c(O)c(Br)c1`, which outcome is on record?
**A.** The outcome was “inactive”.

**Q.** `O=C(O)COc1nc(Cl)c(Cl)cc1Cl` was tested. Which outcome did it give?
**A.** The outcome was “inactive”.

**Q.** With `CCCC1COC(Cn2cncn2)(c2ccc(Cl)cc2Cl)O1` (stereo not given) as the compound, how does the outcome read?
**A.** The outcome was “inactive”.

**Q.** `CCON=C(CC)C1=C(O)CC(c2c(C)cc(C)cc2C)CC1=O` (stereo not given) was tested. Which outcome did it give?
**A.** Its outcome is “inactive”.

**Q.** With `C#CCOS(=O)OC1CCCCC1Oc1ccc(C(C)(C)C)cc1` (stereo not given) as the compound, how does the outcome read?
**A.** The outcome was “inactive”.

**Q.** For `CC(C)C1(C)N=C(c2nc3ccccc3cc2C(=O)O)NC1=O` (stereo not given), which outcome is on record?
**A.** The outcome was “inactive”.

**Q.** `Cc1cc(Cl)ccc1OCC(=O)O` was tested. Which outcome did it give?
**A.** Its outcome is “inactive”.

**Q.** With `COc1ccc(C(c2ccc(OC)cc2)C(Cl)(Cl)Cl)cc1` as the compound, how does the outcome read?
**A.** Its outcome is “inactive”.

**Q.** For `C=CCC1=C(C)C(OC(=O)C2C(C=C(C)C)C2(C)C)CC1=O` (stereo not given), which outcome is on record?
**A.** Its outcome is “inactive”.

**Q.** How did the outcome turn out when `CCOc1cc(Oc2ccc(C(F)(F)F)cc2Cl)ccc1[N+](=O)[O-]` was run?
**A.** Its outcome is “inactive”.

**Q.** `CNC(=O)ON=CC(C)(C)SC` was tested. Which outcome did it give?
**A.** The outcome was “inactive”.

**Q.** How did the outcome turn out when `O=C(O)c1nc(Cl)ccc1Cl` was run?
**A.** The outcome was “inactive”.

**Q.** Which outcome does the source give for `CO/C=C(/C(=O)OC)c1ccccc1Oc1cc(Oc2ccccc2C#N)ncn1` here?
**A.** Its outcome is “inactive”.

**Q.** `CCCCC(CC)COC(=O)c1ccccc1C(=O)OCC(CC)CCCC` (stereo not given) was tested. Which outcome did it give?
**A.** The outcome was “inactive”.

**Q.** For `CCNc1nc(Cl)nc(NCC)n1`, which outcome is on record?
**A.** Its outcome is “inactive”.

**Q.** For `CCCCNC(=O)OCC#CI`, which outcome is on record?
**A.** The outcome was “inactive”.

**Q.** And the AC50?
**A.** Its AC50 is 60.2 µM (active).

**Q.** For `N#CC(CCc1ccc(Cl)cc1)(Cn1cncn1)c1ccccc1` (stereo not given), which outcome is on record?
**A.** Its outcome is “inactive”.

**Q.** Which outcome does the source give for `COC(=O)C(C)Oc1ccc(Oc2ccc(Cl)cc2Cl)cc1` (stereo not given) here?
**A.** Its outcome is “inactive”.

**Q.** With `CCOC(=O)C(Cl)Cc1cc(-n2nc(C)n(C(F)F)c2=O)c(F)cc1Cl` (stereo not given) as the compound, how does the outcome read?
**A.** Its outcome is “inactive”.

**Q.** Which outcome does the source give for `COP(=S)(OC)Oc1nc(Cl)c(Cl)cc1Cl` here?
**A.** The outcome was “inactive”.

**Q.** How did the outcome turn out when `Fc1ccc(Oc2ccnc3cc(Cl)cc(Cl)c23)cc1` was run?
**A.** The outcome was “inactive”.

**Q.** With `C=CCC1=C(C)[C@@H](OC(=O)[C@@H]2[C@@H](C=C(C)C)C2(C)C)CC1=O` as the compound, how does the outcome read?
**A.** The outcome was “inactive”.

**Q.** With `CC(Oc1ccc(Cl)cc1Cl)C(=O)O` (stereo not given) as the compound, how does the outcome read?
**A.** Its outcome is “inactive”.

**Q.** With `OC(c1ccc(Cl)cc1)(c1cncnc1)c1ccccc1Cl` (stereo not given) as the compound, how does the outcome read?
**A.** The outcome was “inactive”.

**Q.** `CC1COC(Cn2cncn2)(c2ccc(Oc3ccc(Cl)cc3)cc2Cl)O1` (stereo not given) was tested. Which outcome did it give?
**A.** Its outcome is “inactive”.

**Q.** How did the outcome turn out when `COC(=O)c1ccccc1C(=O)OC` was run?
**A.** The outcome was “inactive”.

**Q.** How did the outcome turn out when `CCc1nn(C)c(C(=O)NCc2ccc(C(C)(C)C)cc2)c1Cl` was run?
**A.** Its outcome is “inactive”.

**Q.** Which outcome does the source give for `CNC(=S)S` here?
**A.** The outcome was “inactive”.

**Q.** `COC(=O)N(OC)c1ccccc1COc1ccn(-c2ccc(Cl)cc2)n1` was tested. Which outcome did it give?
**A.** Its outcome is “inactive”.

**Q.** `Oc1ccccc1-c1ccccc1` was tested. Which outcome did it give?
**A.** The outcome was “inactive”.

**Q.** Which outcome does the source give for `CCNc1nc(Cl)nc(NC(C)C)n1` here?
**A.** Its outcome is “inactive”.

**Q.** With `CCCCOC(=O)c1ccccc1C(=O)OCCCC` as the compound, how does the outcome read?
**A.** Its outcome is “inactive”.

**Q.** With `CCCCNC(=O)n1c(NC(=O)OC)nc2ccccc21` as the compound, how does the outcome read?
**A.** The outcome was “inactive”.

**Q.** How did the outcome turn out when `CCOC(=O)CC(SP(=S)(OC)OC)C(=O)OCC` (stereo not given) was run?
**A.** The outcome was “inactive”.

**Q.** Which outcome does the source give for `CN(C)C(=S)SSC(=S)N(C)C` here?
**A.** The outcome was “inactive”.

**Q.** For `CCOP(=S)(OCC)SCn1c(=O)oc2cc(Cl)ccc21`, which outcome is on record?
**A.** Its outcome is “inactive”.

**Q.** For `CC(C)(C)c1ccc(CSc2cnn(C(C)(C)C)c(=O)c2Cl)cc1`, which outcome is on record?
**A.** The outcome was “inactive”.

**Q.** With `N#Cc1nn(-c2c(Cl)cc(C(F)(F)F)cc2Cl)c(N)c1S(=O)C(F)(F)F` (stereo not given) as the compound, how does the outcome read?
**A.** Its outcome is “inactive”.
